Design in all cases: scale not given: direction of the effect not stated beside the values
Test [1] concerns the target Protein translocase subunit SecA (Escherichia coli (strain K12)) (UniProt P10408). Nature of the test: Assay to Identify E. coli SecA ATPase Inhibitors. Particulars: 30 µM. The class given is functional.
In test [2] the target is T1, Ubiquitin-activating enzyme e1, putative (Leishmania donovani (strain BPK282A1)) (UniProt E9BSI1).
T1 sequence (whole entry): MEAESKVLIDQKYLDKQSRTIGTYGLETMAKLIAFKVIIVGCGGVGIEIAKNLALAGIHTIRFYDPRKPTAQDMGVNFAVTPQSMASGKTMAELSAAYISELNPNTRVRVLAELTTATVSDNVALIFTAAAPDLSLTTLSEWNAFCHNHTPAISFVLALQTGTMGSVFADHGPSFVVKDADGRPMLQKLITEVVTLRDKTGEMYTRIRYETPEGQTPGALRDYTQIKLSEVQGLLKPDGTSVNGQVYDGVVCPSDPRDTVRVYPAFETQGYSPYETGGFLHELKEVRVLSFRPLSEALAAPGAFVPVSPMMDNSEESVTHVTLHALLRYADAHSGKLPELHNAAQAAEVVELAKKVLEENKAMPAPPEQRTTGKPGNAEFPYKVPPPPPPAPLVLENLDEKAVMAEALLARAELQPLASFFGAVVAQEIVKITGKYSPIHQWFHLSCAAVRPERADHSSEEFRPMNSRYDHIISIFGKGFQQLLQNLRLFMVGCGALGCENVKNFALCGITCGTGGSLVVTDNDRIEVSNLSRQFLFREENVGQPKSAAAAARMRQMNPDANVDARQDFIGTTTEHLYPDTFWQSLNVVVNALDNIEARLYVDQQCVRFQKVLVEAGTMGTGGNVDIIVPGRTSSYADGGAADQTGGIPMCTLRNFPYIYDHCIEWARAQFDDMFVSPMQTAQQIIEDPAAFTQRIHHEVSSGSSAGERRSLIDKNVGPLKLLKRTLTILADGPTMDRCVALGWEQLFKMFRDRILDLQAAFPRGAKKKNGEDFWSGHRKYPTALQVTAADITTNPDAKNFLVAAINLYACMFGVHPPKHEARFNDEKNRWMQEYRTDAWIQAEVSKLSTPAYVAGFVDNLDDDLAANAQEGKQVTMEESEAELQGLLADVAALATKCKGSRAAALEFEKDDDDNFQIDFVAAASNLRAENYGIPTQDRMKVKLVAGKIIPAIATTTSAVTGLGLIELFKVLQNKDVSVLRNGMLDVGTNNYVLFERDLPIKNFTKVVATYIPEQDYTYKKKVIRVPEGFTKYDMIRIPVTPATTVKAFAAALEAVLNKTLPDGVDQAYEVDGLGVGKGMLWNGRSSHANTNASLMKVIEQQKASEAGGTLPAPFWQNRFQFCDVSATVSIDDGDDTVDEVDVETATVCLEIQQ
Description: Leishmania donovani Ubiquitin Activating Enzyme (LdE1). The class given is functional. Particulars: 30 µM.

Test [3] addresses AMP-activated protein kinase, AMPK (Homo sapiens) (UniProt P54646+O43741+P54619+Q9UGJ0+Q9Y478+Q13131+Q9UGI9). Nature of the test: AMP-dependent Kinase enzyme assay. An in vitro enzyme assay that detects ADP turnover that is directly proportional to AMPK activity. This uses naive AMPK that is activated during the assay with MK-8722. The class given is functional. Particulars: 30 µM.

Test [4] deals with Sialic acid-binding Ig-like lectin 9 (Homo sapiens) (UniProt Q9Y336). Nature of the test: Hs-Siglec9 ALPHAscreen SOP 20170721. The settings on record: 10 µM.
Sequence of Sialic acid-binding Ig-like lectin 9 (Homo sapiens) (Q9Y336 whole entry): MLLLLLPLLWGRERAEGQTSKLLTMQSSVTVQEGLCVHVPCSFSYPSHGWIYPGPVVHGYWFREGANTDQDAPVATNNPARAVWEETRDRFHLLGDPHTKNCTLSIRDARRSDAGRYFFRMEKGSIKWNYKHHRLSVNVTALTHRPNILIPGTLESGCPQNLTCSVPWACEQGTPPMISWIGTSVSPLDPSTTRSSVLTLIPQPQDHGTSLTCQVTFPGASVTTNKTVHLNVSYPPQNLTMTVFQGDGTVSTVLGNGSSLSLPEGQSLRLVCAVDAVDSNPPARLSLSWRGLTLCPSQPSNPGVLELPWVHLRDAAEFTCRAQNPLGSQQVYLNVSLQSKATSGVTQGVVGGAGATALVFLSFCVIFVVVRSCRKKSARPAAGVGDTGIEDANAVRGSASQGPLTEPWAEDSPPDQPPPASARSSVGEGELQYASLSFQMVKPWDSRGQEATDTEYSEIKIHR
Another test has as its system Trypanosoma cruzi. Nature of the test: Trypanosoma cruzi phosphomannomutase and mannose-1-phosphate guanylyltransferase assay. The test is classed as functional. Particulars: 10 µM.
The target of test [5] is T2, Arginase-2, mitochondrial (Homo sapiens) (UniProt P78540).
T2 sequence (whole entry): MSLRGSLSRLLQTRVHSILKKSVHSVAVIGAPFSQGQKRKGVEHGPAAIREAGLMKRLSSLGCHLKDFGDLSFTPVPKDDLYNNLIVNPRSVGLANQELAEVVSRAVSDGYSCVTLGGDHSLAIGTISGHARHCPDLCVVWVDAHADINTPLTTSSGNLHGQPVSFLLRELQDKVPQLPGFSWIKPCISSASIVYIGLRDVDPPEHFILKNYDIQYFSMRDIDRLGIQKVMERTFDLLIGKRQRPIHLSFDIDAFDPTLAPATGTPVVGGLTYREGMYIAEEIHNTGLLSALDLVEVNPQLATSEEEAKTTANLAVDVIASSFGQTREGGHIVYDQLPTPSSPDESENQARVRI
Description: in vitro enzyme assay to detect the production of urea directly proportional to the activity of Arginase II. Also: in the data most compounds retested in dose-response had high values. The class given is functional. The settings on record: 33.3 µM.

The target of test [6] is T3, Proteasome subunit beta (Trypanosoma cruzi) (UniProt O96673).
T3 sequence (whole entry): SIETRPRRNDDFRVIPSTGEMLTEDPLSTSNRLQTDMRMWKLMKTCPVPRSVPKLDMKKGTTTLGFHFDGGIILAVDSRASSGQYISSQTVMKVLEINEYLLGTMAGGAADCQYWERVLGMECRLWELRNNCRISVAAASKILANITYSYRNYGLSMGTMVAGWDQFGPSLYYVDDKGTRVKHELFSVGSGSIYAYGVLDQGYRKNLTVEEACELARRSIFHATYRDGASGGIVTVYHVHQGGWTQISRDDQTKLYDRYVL
Nature of the test: Trypanosoma cruzi proteasome chymotrypsin-like activity (TcProtChymo) assay. Also: in the data most compounds retested in dose-response had high values. The test is classed as functional. The settings on record: 9.37 µM.

For another test, the species on record is Homo sapiens. Nature of the test: To identify inhibition of the IFN signalling (Jak-Stat) pathway via expression of an eGFP reporter gene under the control of an IFN-stimulated response element (ISRE) containing MxA promoter. The test is classed as functional. Particulars: 30 µM.
Test [7] concerns the target T4, Tyrosyl-tRNA synthetase, putative (Trypanosoma cruzi (strain CL Brener)) (UniProt Q4DSP6).
T4 sequence (whole entry): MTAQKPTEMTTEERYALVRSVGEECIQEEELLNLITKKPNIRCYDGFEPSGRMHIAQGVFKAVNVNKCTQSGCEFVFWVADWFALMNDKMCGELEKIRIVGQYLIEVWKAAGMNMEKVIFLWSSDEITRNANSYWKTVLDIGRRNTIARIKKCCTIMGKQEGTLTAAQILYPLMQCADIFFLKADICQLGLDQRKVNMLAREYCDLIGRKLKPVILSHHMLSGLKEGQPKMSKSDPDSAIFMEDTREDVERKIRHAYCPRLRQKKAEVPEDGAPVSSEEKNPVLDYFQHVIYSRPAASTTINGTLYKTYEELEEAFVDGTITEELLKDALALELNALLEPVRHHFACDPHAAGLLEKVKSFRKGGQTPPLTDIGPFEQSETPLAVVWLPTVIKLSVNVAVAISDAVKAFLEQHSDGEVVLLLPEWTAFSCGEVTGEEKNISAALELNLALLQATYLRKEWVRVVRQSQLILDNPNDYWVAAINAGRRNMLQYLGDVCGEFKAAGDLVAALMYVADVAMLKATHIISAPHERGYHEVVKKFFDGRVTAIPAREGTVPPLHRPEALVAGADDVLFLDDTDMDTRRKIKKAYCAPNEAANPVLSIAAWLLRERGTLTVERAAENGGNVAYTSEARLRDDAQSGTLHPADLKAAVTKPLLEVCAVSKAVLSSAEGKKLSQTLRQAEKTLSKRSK
Nature of the test: Trypanosoma cruzi tyrosyl tRNA synthetase (TcYRS) _High Tyrosine SOP. Also: in the data most compounds retested in dose-response had high values. The class given is functional. The settings on record: 30 µM.

Test [8] concerns the target T4, Tyrosyl-tRNA synthetase, putative (Trypanosoma cruzi (strain CL Brener)). Nature of the test: Trypanosoma cruzi tyrosyl tRNA synthetase (TcYRS) SOP. The test is classed as functional. Particulars: 30 µM.
The target of test [9] is Chromo domain-containing protein 1 (Saccharomyces cerevisiae (strain ATCC 204508 / S288c) (Baker's yeast)) (UniProt P32657). Description: ScCHD-1 Enzyme Inhibition Assay. Also: in the data most compounds retested in dose-response had high values. The test is classed as functional. Particulars: 30 µM.
Sequence of Chromo domain-containing protein 1 (Saccharomyces cerevisiae (strain ATCC 204508 / S288c) (Baker's yeast)) (P32657 whole entry, the tested form may be a part): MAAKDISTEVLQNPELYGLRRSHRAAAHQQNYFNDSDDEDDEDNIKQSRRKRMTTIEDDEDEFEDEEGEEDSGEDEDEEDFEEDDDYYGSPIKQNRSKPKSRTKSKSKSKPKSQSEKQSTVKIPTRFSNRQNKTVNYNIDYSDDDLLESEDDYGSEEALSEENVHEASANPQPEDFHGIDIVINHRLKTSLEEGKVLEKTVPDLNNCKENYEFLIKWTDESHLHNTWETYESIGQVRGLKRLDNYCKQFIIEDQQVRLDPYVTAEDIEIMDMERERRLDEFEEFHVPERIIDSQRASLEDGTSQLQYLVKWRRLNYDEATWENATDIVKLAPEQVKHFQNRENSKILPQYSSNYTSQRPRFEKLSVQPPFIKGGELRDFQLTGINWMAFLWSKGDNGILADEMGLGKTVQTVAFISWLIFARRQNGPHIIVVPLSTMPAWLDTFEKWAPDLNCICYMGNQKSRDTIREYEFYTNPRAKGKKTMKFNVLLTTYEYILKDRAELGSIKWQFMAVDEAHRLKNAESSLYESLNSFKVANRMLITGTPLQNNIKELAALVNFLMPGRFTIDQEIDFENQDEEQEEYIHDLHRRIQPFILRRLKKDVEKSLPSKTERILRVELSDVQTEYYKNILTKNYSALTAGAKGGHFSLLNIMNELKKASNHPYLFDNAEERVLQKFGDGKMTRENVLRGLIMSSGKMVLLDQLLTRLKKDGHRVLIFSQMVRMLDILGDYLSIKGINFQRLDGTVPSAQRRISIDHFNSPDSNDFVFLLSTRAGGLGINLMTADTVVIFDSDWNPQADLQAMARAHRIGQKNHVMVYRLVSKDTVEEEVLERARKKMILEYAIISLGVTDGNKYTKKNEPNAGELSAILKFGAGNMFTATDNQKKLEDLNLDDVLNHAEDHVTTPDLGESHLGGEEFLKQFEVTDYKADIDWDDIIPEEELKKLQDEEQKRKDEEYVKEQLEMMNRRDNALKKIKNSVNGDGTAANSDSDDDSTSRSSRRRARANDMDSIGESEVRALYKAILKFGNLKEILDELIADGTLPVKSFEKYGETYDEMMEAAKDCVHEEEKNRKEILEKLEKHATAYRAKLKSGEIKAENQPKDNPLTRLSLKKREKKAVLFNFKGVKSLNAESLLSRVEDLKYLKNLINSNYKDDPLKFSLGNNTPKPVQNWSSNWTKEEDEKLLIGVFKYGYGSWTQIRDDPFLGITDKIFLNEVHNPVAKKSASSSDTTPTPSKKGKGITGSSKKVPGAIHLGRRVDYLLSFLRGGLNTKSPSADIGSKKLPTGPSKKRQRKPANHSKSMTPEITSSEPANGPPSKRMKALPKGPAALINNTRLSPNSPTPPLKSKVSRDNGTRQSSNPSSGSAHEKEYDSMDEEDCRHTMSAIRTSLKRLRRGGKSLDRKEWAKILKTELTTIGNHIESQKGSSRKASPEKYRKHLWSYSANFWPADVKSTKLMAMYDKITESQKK

For some of these results: Entries with a potency or affinity are not part of this list.

Sequence of Protein translocase subunit SecA (Escherichia coli (strain K12)) (P10408 whole entry): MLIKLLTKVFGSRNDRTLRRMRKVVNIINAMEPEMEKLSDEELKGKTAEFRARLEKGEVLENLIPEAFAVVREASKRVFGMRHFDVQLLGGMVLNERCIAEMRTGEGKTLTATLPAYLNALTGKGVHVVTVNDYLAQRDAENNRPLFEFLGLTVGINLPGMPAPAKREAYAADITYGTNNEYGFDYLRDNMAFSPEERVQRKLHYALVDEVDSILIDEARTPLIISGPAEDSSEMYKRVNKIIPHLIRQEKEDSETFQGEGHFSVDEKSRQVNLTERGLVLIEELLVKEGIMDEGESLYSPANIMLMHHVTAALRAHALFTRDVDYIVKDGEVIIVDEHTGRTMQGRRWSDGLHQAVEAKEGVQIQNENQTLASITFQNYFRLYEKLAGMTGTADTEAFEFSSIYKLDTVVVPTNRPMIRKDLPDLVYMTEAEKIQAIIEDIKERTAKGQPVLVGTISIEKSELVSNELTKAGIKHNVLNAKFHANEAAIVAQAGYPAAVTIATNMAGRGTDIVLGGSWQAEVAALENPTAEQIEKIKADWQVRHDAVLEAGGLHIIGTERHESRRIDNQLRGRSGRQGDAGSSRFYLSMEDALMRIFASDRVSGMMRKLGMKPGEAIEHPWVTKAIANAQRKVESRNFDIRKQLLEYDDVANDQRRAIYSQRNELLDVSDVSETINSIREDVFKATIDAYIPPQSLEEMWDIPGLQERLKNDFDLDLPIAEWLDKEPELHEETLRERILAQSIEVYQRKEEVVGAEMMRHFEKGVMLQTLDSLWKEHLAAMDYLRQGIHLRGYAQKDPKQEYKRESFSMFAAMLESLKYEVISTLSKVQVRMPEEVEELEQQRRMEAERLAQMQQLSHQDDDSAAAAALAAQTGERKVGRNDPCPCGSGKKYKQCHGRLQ

On to `CCN1CCC(CNC(=O)C2(c3cccc(C)c3)CC2)C1` (stereo unspecified), for which the Percent Effect was -2.88% in test [1]; -1.27% in test [2]; 6.26% in test [3]; 2.04% in [4]; -7.69% in the test on Trypanosoma cruzi; 5.81% in test [5]. Moreover, the Percent Effect in test [6] was 10.1%; in the test filed under Homo sapiens, 13.3%; in test [7] it was 11.5%; in test [8] it was 15.2%; in [9], -11.4%.
Consider `CCc1ccc(S(=O)(=O)Nc2cc(C(=O)O)c(F)cc2F)s1`, for which the Percent Effect in [1] was -10.3%; in [2] it was 2.63%; in test [3], -14.5%; in test [4] it was 19.8%; with Trypanosoma cruzi, 9.99%; in test [5], 1.08%. For the same molecule, the Percent Effect in [6] is 6.51%; in the test filed under Homo sapiens, 4.81%; in [7], 2.46%; in test [8], 16.1%; in [9], -10.2%.
Turning to `COc1cc2nc3n(c(=O)c2cc1OC)CCN(C(C)=O)CC3`, the Percent Effect is -1.86% in test [1]; 4.05% in [2]; 9.32% in test [3]; 3.01% in test [4]; 0.593% in the test on Trypanosoma cruzi; -1.16% in test [5]. Moreover, the Percent Effect in test [6] is 5.62%; in the test filed under Homo sapiens, 11.5%; in test [7] it was 1.07%; in test [8], 11.7%; in [9], -1.39%.
Regarding `COCC(=O)N1CCCC2(CCN(c3ccsc3)C2=O)C1` (stereo unspecified), the Percent Effect in test [1] was -5.59%; in [2] it was 2.67%; in [3], 5.83%; in [4], -0.603%; in the test on Trypanosoma cruzi, -1.18%; in test [5] it was -0.699%. In addition, the Percent Effect was -5.73% in [6]; 26.1% in the test listed under Homo sapiens; 0% in [7]; -1.28% in test [8]; 4.35% in [9].
Take `Cc1nc(C2CCCN2CC(=O)N2CCCc3ccccc32)no1` (stereo unspecified): the Percent Effect in test [1] was -2.99%; in test [2], -13.2%; in test [3], -3.99%; in [4], 5.27%; with Trypanosoma cruzi, 6.77%; in test [5], 3.45%. Further, the Percent Effect in test [6] is 0%; in the test listed under Homo sapiens, 6.64%; in [7], 4.41%; in test [8] it was 4.88%; in [9], -4.73%.
Take `CCN(CC)C(=O)c1ccc(-c2ccsc2)nc1C`: the Percent Effect was -1.54% in [1]; 6.94% in test [2]; 5.62% in test [3]; -7.86% in test [4]; -4.37% with Trypanosoma cruzi; -0.442% in test [5]. Also, the Percent Effect in test [6] is 25.3%; in the test listed under Homo sapiens, -1.98%; in test [7], 4.21%; in test [8], 5.13%; in [9], -1.47%.
With `CCn1ccnc1CN(C)C1CCCN(CCc2ccccc2)C1` (stereo unspecified), the Percent Effect in test [1] is -7.05%; in test [2], 0%; in test [3], 0.137%; in test [4] it was 4.16%; with Trypanosoma cruzi, -3.64%; in [5], 4.14%. In addition, the Percent Effect in [6] is 0.832%; in the test listed under Homo sapiens, -8.38%; in test [7] it was 5.38%; in test [8], 3.7%; in test [9], 2.42%.
As for `CC1CCCCN1CCNC(=O)c1ccn(-c2ccc(F)cc2)n1` (stereo unspecified), the Percent Effect was -2.64% in [1]; 18.9% in [2]; 3.92% in [3]; 3.77% in [4]; 6.51% in the test on Trypanosoma cruzi; -16% in test [5]. Further, the Percent Effect in test [6] is 18.9%; in the test listed under Homo sapiens it was 6.78%; in [7], -26.1%; in test [8] it was 23.5%; in [9], -19.6%.
For the molecule `Cc1nc(CN2C(=O)COC3(CCN(Cc4nccs4)CC3)C2C)cs1` (stereo unspecified), the Percent Effect in [1] was -1.57%; in test [2], 0%; in test [3] it was -5.34%; in [4], 5.68%; in the test on Trypanosoma cruzi it was 4.56%; in [5], -4.39%. In addition, the Percent Effect in test [6] was 2.48%; in the test listed under Homo sapiens it was -3.19%; in test [7], 6.25%; in [8], 13.6%; in test [9], -5.58%.
In the case of `Cc1nc(CN2CCCC2c2c(C)nn(C)c2Cl)no1` (stereo unspecified), the Percent Effect was -2.73% in [1]; 5.26% in test [2]; -8.02% in test [3]; -3% in test [4]; -2.33% in the test on Trypanosoma cruzi; -3.24% in [5]. Moreover, the Percent Effect in test [6] is -9.22%; in the test listed under Homo sapiens, -11.3%; in test [7], 3.45%; in test [8], -1.24%; in test [9] it was 6.8%.
`CN(CC(=O)N(C)C1CCCCC1)C1CCc2ccccc21` (stereo unspecified): the Percent Effect in test [1] is -3.95%; in [2], 7.89%; in test [3], 6.4%; in [4], -4.14%; with Trypanosoma cruzi, -7.14%; in [5], 3.45%. In addition, the Percent Effect in test [6] was 7.35%; in the test listed under Homo sapiens it was 15.2%; in test [7], 2.45%; in test [8] it was 9.76%; in [9] it was -6.2%.

Source of the values: ChEMBL document CHEMBL3988442, “University of Dundee, Small-Polar-MMV Screening Library” (2021).
